Screening data as filed in PubChem.
mHTT-CaM PPI inh = mHTT-calmodulin interaction abrogation; P42858; AlphaScreen His-mHTT/GST-CaM binding, luminescence; inhibition, % at 15 µM; 190,000 tested, 3.6% active;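 note: 0% = both proteins with DMSO and 100% = one protein alone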
Pf apPOL block = Pf-apPOL DNA polymerase inhibition; inhibition, % at 10 µM; 210,000 tested, 0.25% active; Recombinant Pf-apPOL, molecular beacon fluorescence, 1.5 h; AID 1794808
* = called active by the depositor; i = inactive; x = no result shown; ! = not confirmed by another sample. Hits are enriched below; roughly 3.6% of the tested compounds scored in any of these assays. Cut-off read from the data, not from the text of the source: active = inhibition above about 50%; inactive = the rest.

SMILES	mHTT-CaM PPI inh	Pf apPOL block
CCN1c2ccc(C)cc2C(=O)NC12CCN(C(=O)c1ccc3c(c1)OCO3)CC2	-1	1
COc1ccc(S(=O)(=O)Nc2ccc(Nc3ccccc3)cc2)cc1	89*	1
CC(C)c1nc(N2CCCC2=O)sc1C(=O)N1CCN(c2ccccc2F)CC1	55*	-3
COc1cc(/C=C(\C#N)c2nc3ccccc3[nH]2)cc(OC)c1OC	8	-3
COc1cc2c(cc1OC)C(SC)=NC(C)(C)C2	-1	95*!
Nc1ccc2c(c1)COCO2	-3	x
CCCC1CCc2c(sc(NC(=O)c3ccncc3)c2C(N)=O)C1 (configuration not stated)	-5	66*
O=c1oc(/C=C/c2ccco2)nc2sc3c(c12)CCCC3	6	-5
O=C(c1nn2c(c1Cl)NC(c1cccs1)CC2C(F)(F)F)N1CCc2ccccc2C1 (configuration not stated)	100*	-6
COc1ccc(N(CC(=O)N(C)Cc2ccccc2)S(C)(=O)=O)c(OC)c1	0	-17
O=C(Nc1cc(-c2ccccn2)no1)C1CCC1	-9	0
COc1cccc(/C=c2\sc3nc(-c4cccc(Cl)c4)nn3c2=O)c1	0	15
Cc1ccc(NC(=O)CN(C)S(=O)(=O)c2ccc3[nH]c4c(c3c2)CCCC4)nc1	43	-2
Cc1ccc(-c2nc(C(=O)NC3CCCC3)cs2)n1C	42	0
COc1ccc(C=CC(=O)Oc2cc(C)[nH]c(=O)c2[N+](=O)[O-])cc1OC	91*	6
COc1ccc(C)cc1N(CC(=O)Nc1cccc(Br)c1)S(C)(=O)=O	41	-4
CC(C)(C)c1cc(C(=O)NN)n[nH]1	-2	-5
Cc1ccc(C)c(NC(=O)C2CC(=O)N(CCc3c[nH]c4ccc(F)cc34)C2)c1 (configuration not stated)	22	0
CCCNC(=O)N1CCC2(CC1)Nc1cc(F)ccc1-n1cccc12	31	3
CCC(=O)Nc1nc(C)c(-c2csc(Nc3ccccc3OC)n2)s1	41	28
O=C(c1cc2c(s1)CCCC2)N1CC2CC1CC2NS(=O)(=O)c1cccnc1 (configuration not stated)	8	-1
CC(C)C1C(=O)N(Cc2cn(CCC3OCCO3)nn2)CCS(=O)(=O)N1Cc1ccc(-c2cccc(N(C)C)c2)cc1 (configuration not stated)	68*	-1
Cc1c(NC(=O)c2c[nH]c(=O)n(C)c2=O)c(=O)n(-c2ccccc2)n1C	-20	-1
COc1ccc(Cl)cc1NC(=O)N1CCC2(CC1)Nc1ccccc1-n1cccc12	32	-6
Oc1ccccc1C=Nc1ccc(O)c(-c2nc3ccccc3s2)c1	32	1
SMILES	mHTT-CaM PPI inh	Pf apPOL block
Cc1cc(S(=O)(=O)N2CCC3(C2)C(=O)Nc2ccccc23)ccc1F (configuration not stated)	96*	8
Cc1ccc(C)n1-c1ccc(C(=O)ON2C(=O)CCC2=O)cc1	x	82*
O=S(=O)(Nc1nccs1)c1ccc(N=Cc2cc(Br)ccc2O)cc1	88*	8
O=C(c1ccc(OCC2CCN(C(=O)c3cc(F)ccc3F)CC2)cc1)N1CCCCC1	-14	1
CC(=O)N1c2c(cc(Br)cc2S(=O)(=O)N2CCc3ccccc32)CC1C (configuration not stated)	20	1
CCOc1ccc(N=C2C(=O)N(CN3CCCC(C)C3)c3ccccc32)cc1 (configuration not stated)	10	-1
Cc1noc(C2(NC(=O)c3ccc4ccccc4n3)CCCCC2)n1	6	-6
O=[N+]([O-])c1cc(Cl)ccc1NCCCNS(=O)(=O)c1ccccc1	53*	-1
N=C1S/C(=C\c2ccc(-c3cccc(C(=O)O)c3)o2)C(=O)N1c1nonc1N	47	-1
COc1ccc(OC)c(C2CC(c3ccc(Br)cc3)Nc3ncnn32)c1 (configuration not stated)	61*	-2
Cc1cccc(C(=O)Nc2ccc(C(C)C)cc2)c1	-33	-3
CC1(C)C(C=C(Cl)Cl)C1C(=O)Nc1ccccc1Cl (configuration not stated)	-1	1
O=C1NC(c2ccccn2)Nc2sc3c(c21)CCC3 (configuration not stated)	69*	0
Cc1c(N(C)C(=O)c2cccc([N+](=O)[O-])c2)c(=O)n(-c2ccccc2)n1C	1	-15
COc1cc(/C=N/O)c([N+](=O)[O-])cc1OC	i	x
O=C(c1ccc2nsnc2c1)N1CCC(c2nnc(-c3ccco3)o2)CC1	-10	1
O=C1NC(c2cccs2)Nc2sc3c(c21)CCCC3 (configuration not stated)	7	-2
O=C1NCCc2c1[nH]c1ccc(C#Cc3ccccc3)cc21	97*	-31
COc1ccc(C2C=C(c3cccc(Br)c3)Nc3ncnn32)c(OC)c1 (configuration not stated)	45	-8
CCN1c2cc(C(=O)NCc3cccc(Cl)c3)ccc2C(=O)N2CCCCC21 (configuration not stated)	-58	-2
CCOc1cccc2c1OC(c1ccc(OC)c(OC)c1)N1N=C(c3ccc(C)o3)CC21 (configuration not stated)	63*	-16
N#CSCCCOc1ccccc1F	-30	-6
Cc1cccc(C2=NC3(CCN(CC(=O)Nc4ccc(F)cc4)CC3)NC2=O)c1	69*	5
N#CCc1nc(-c2ccccn2)n[nH]1	x	-25
COc1ccc2[nH]cc(CCN3CC(C(=O)Nc4cc(F)cc(F)c4)CC3=O)c2c1 (configuration not stated)	31	-5
SMILES	mHTT-CaM PPI inh	Pf apPOL block
CCCCc1c(C)nc(NN=C2CCCCC2)[nH]c1=O	-7	x
COc1cccc(-c2cc(C3CCN(S(=O)(=O)c4ccccc4Cl)CC3)[nH]n2)c1	13	-2
COc1ccc(CNC(=O)c2cc3c(n2C)CCN(Cc2ccccc2)C3)cc1OC	44	2
CCC1CCCCN1C/C=C/c1ccc(N(C)C)cc1 (configuration not stated)	68*	-7
CCCC(=O)N(c1ccccc1)C1CC(C)Nc2ccccc21 (configuration not stated)	54*	1
COc1ccc(C2=NOC(C(=O)Nc3ccc(C#N)cc3)C2)cc1 (configuration not stated)	-8	7
CCCCCCCOc1ccc(=S)[nH]n1	x	-4
